# Compound activity deposited in PubChem BioAssay by National Center for Advancing Translational Sciences (NCATS).
# HEK293 tox: cytotoxic in the GLP-1 receptor inverse agonist counter-screen; Potency, µM (doses to about 38.3 µM), without a hit: at the top dose activity change, negative = inhibition, hits mostly inhibitors; actives 0.13% (n = 410,000); HEK293 cAMP-luciferase reporter cells, luminescence, 24 h; AID 624418;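 note: loss of luciferase light is scored as toxicity; % is set by controls: 0 for no effect and ±100 for the full control effect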
#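 Cells in DMEM/10% Nu serum/1% pen-strep, 1536-well format. Pre-incubated 12 h, dosed with 23 nL compound, incubated a further 24 h. Luciferase detection, 12 min at room temp, luminescence.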
# GLP1R ag: agonists of human GLP-1 receptor | HEK293 GLP-1R CRE-luciferase, luminescence, 4-6 h; cells express a hypersensitive GLP-1R form | Potency, µM (top dose mostly 45.6 µM), for the others: at the highest dose activation, most hits filed as activators | actives 0.007% (n = 380,000) | AID 624172; note: % of control where 0% means no effect
# RORg inh: inhibitors of mouse ROR gamma transcriptional activity. P51450. Drosophila S2 Gal4-RORgamma UAS-luciferase reporter, 20 h. Potency, µM (doses to about 53.6 µM), for the others: at the top dose activity change, negative = inhibition, most hits filed as inhibitors. actives 5.4% (n = 310,000). AID 2551; note: % is set by controls: 0 for no effect and ±100 for the full control effect; nearly all actives have a fitted effect of over 60% in size
# Target sequence (P51450 whole entry, looked up, the tested form may be a part): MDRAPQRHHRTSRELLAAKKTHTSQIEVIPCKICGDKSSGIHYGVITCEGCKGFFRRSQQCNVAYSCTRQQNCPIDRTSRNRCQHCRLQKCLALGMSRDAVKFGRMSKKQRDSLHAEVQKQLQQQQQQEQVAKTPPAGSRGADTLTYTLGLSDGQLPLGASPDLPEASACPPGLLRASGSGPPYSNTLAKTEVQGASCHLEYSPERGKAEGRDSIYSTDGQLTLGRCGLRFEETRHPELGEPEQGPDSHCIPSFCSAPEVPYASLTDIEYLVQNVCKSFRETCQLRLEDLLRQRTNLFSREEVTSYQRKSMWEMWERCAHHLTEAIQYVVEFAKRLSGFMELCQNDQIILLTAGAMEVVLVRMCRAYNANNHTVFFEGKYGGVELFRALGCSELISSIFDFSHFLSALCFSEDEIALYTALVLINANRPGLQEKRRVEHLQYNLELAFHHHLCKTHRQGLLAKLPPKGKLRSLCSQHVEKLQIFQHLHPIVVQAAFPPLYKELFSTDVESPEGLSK
#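 Luciferase reporter read in Schneider cells carrying Gal4-RORγ (mouse) and UAS-Photinus luciferase; cells given compound 1 h before 700 uM copper sulfate induction, then incubated 20 h at ambient temperature.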
# GLP-1R inv ag: acts as inverse agonist at human GLP-1 receptor; HEK293 GLP-1R CRE-luciferase, luminescence, 24 h; GLP-1R form is constitutively active; actives 1.6% (n = 410,000); P43220; Potency, µM (top dose mostly 38.3 µM), inactives show top-dose activity change, negative = inhibition, most hits filed as inhibitors; note: % is set by controls: 0 for no effect and ±100 for the full control effect; nearly all actives have a fitted effect of over 55% in size
#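 GLP-1R inverse agonism mode: basal reporter luminescence in engineered HEK293 cells measured after one day of compound exposure at 37 deg C, with a 12 min room-temperature detection step.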
# Gal4-VP16 FLuc: counter-screen for ROR gamma inhibitors: Gal4-VP16 reporter; Drosophila S2 Gal4-VP16 UAS-luciferase, luminescence, 20 h; Potency, µM (titrated, usually from 53.6 µM), without a hit: at the highest dose activity, negative = inhibition, usual class: inhibitors; AID 2546; actives 3.5% (n = 310,000);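 note: Gal4-VP16 expression switched on by copper sulfate through the metallothionein promoter; % is set by controls: 0 for no effect and ±100 for the full control effect; nearly all actives have a fitted effect of over 50% in size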
# * hit, by the source's call; ? = inconclusive; · = not tested or not shown; [ ] = dose if it differs, or a comment. Hits are enriched below; roughly 5.9% of the tested compounds scored in any of these assays. Calls come from the whole dose curve; as a rule, active = well fitted curve in the direction sought with a large enough effect; inconclusive = small, poorly fitted or top-dose-only effect, or another doubt; inactive = no such curve, though single readings can be large; an effect the other way counts as inactive or inconclusive. Potency is the fitted concentration of half-maximal effect.
SMILES,HEK293 tox,GLP1R ag,RORg inh,GLP-1R inv ag,Gal4-VP16 FLuc
Cc1nc(N(C)Cc2ccccc2)c2c(C)c(C)sc2n1,0%,25%,20µM*,?,?
S=C(NCCc1ccc(Cl)cc1)NCc1ccco1,0%[7.66 µM],11%,11µM*,5%[7.66 µM],-21%
O=C(NC(=S)N1CCOCC1)C12CCC3CC(CC(C3)C1)C2,?,-2%,1.3µM*,?,1.8µM*
CCOC(=O)C1(CCOc2ccccc2)CCN(Cc2ccc(OCC)c(CO)c2)CC1,0%,-1%,·,11µM*,·
Cc1ccc(N(C(=O)c2cccc(C)c2)S(=O)(=O)c2ccc(Cl)cc2)cc1,-26%,·,·,?,·
COCCN(Cc1ccccc1)C(=O)c1cccc(S(=O)(=O)N2CCN(c3ccc(F)cc3)CC2)c1,17%,17%,·,?,·
COc1cccc(OCCSc2nc3ccccc3n2CC(=O)N2CCCCC2)c1,5%,·,·,-7%,·
COc1ccc(N2CCN(CC(=O)Nc3nnc(-c4ccccc4)s3)CC2)cc1,12%,7%,10µM*,3%,?
COc1ccc(S(=O)(=O)NCCCC(=O)Nc2ccc(Sc3ccc(N)cc3)cc2)cc1,·,·,15%,·,?
Cc1ccc(OCC(=O)Nc2cccc(C(=O)OCc3cc(=O)n4cc(C)sc4n3)c2)cc1,-7%,·,·,-21%,·
C/C(=N\NC(=S)NC(C)C)c1ccc(Cl)s1,?,1%,1.1µM*,?,?
COc1ccccc1-n1c(-c2cn(C)nc2C)n[nH]c1=S,-13%,1%,-49%,2%,-5%
Cc1ccc(CNc2ccc3c(c2)ncn3C(C)C)cc1,3%,?,5µM*,58%,-7%
Cc1ccc(S(=O)(=O)Oc2ccccc2/C=N/NC(=O)c2c(Cl)cnn2C)cc1,2%,-1%,3.2µM*,0%,?
COc1ccccc1NC(=O)c1sc2nc(C)c(C(=O)Nc3ccc(C)cc3C)c(-c3ccc(Br)cc3)c2c1N,14%,·,·,-1%,·
Cc1cccc(N2CCN(C(=O)c3ccc4[nH]c(C)c(C)c4c3)CC2)c1C,-16%,11%,·,2.5µM*,·
O=C(CCNS(=O)(=O)c1ccc2c(c1)CCN2C(=O)C1CC1)N1CCN(c2ccc(F)cc2)CC1,6%,-7%,·,10%,·
O=c1c2ccccc2nc(N/N=C/c2c(O)ccc3ccccc23)n1O,-24%,-55%,0.89µM*,?,13µM*
Cc1ccc(N/C=C(\C2OC(=O)c3ccccc32)[N+](=O)[O-])c(C)c1 (centres undefined),-1%,6%,?,13%,?
COc1cccc(CNC(=O)CCCn2nc(C)c3sc4ccccc4c3c2=O)c1,-2%,·,·,14%,·
COc1ccc(C(=O)OCc2nc(N)nc(Nc3ccccc3C)n2)cc1OC,-4%,?,18µM*,103%,5%
Cc1ccc(-n2cc(CN3CCC(CO)(Cc4ccccc4)CC3)cn2)cc1,·,·,4%,·,4%
O=C(CCCCl)NC(=S)Nc1ccc(CN2CCOCC2)cc1,25%,7%,-22%,-11%,3%
COc1ccc(-c2cc(C(=O)Oc3ccccc3)c3cc(C)ccc3n2)cc1,-21%,·,·,?,·
COCCNC(=O)CSc1nc2cc3c(cc2c(=O)n1Cc1ccc(C(=O)NCCc2ccc(OC)c(OC)c2)cc1)OCO3,-4%,·,·,12%,·
SMILES,HEK293 tox,GLP1R ag,RORg inh,GLP-1R inv ag,Gal4-VP16 FLuc
Cc1ccc(-c2c(C)n3c4c(=O)n(C)c(=O)n(C)c4nc3n2-c2cccc(O)c2)cc1,-5%,-5%,·,19%,·
CCOc1cc(/C=N/NC(=O)Cc2ccc(C(F)(F)F)cc2[N+](=O)[O-])ccc1O,4%,14%,-6%[10 µM],6%,-2%
Cc1[nH]n(-c2ccccc2)c(=O)c1/C=N/NC(=O)COc1ccccc1[N+](=O)[O-],-19%,-3%,0.45µM*,?,0.63µM*
COc1cccc2sc(NC(=O)c3ccc(Br)s3)nc12,-22%,-12%,-45%,?,-22%
CCCCCc1nn2cc(-c3ccccc3)nc2s1,0%,·,·,-11%,·
CC(C)c1ccc2[nH]c(O)c(N=NC(=O)c3ccc(CSc4nncn4C)cc3)c2c1,-2%,14%,5%,15%,-1%
Cc1ccc(Nc2nc(-c3cccs3)cs2)nc1,-22%,-5%,11µM*,3.5µM*,13µM*
CCc1ccc(CCC(=O)Nc2nccs2)o1,2%,4%,-26%,15%,4%
O=C(CCCN1C(=O)/C(=C/c2ccccc2)SC1=S)NCCCn1ccnc1,?,-1%,5µM*,?,4.5µM*
COc1ccc(-c2cc(C(F)F)nc(-n3nc(C)cc3C)n2)cc1,?,8%,0.89µM*,?,1.4µM*
O=[N+]([O-])c1ccc(NC2CCCC2)cc1,3%,-2%,?,12%,-3%
CC(=O)NC(=S)Nc1ccc(-c2nc3ccc(C)cc3s2)cc1,-26%,-8%,0.5µM*,8%,1.8µM*
COCCNc1nc2c(c(=O)n(C)c(=O)n2C)n1Cc1cccc(C)c1,-14%,1%,?,3%,10µM*
COc1ccccc1CCNC(=O)c1cc(C2CC2)nc2c1cnn2C(C)C,0%,29%,·,10µM*,·
Cc1ccc(-c2cc(N)n(Cc3ccc(Cl)cc3)n2)cc1,-16%,0%,12%,11µM*,-14%
Cc1ccc(OCc2ccc(C(=O)Nc3nc4ccccc4n3Cc3ccccc3)o2)c([N+](=O)[O-])c1,2%,-5%,?,8%,0.32µM*
CCOc1ccc(Cn2c3ccc(OC)cc3c3nc4ccccc4nc32)cc1OC,1%,0%,13µM*,3%,?
C/C(CCN1CCCCc2nc(C)c(C)cc21)=N\OC[C@@H](O)COCc1ccco1,·,·,11%[10 µM],·,-12%[10 µM]
Cc1ccc(-c2ccc(=O)n(CC(=O)NCCc3ccccc3)n2)cc1,0%,·,·,4%,·
CCSCc1nnc(SCC(=O)Nc2nccs2)n1CC,12%,-2%,-27%,13%,1%
